The record followed here is PubChem BioAssay (NCATS).

Inconclusive results are not listed. A call without a number means that no potency is given here. Activity calls are given as the source filed them. Calls come from the whole dose curve; as a rule, active = well fitted cell-killing curve with a large enough effect; inconclusive = small, poorly fitted or top-dose-only effect, or effect the other way; inactive = flat fitted curve, though single readings scatter. *1 amine or outer side, *2 acyl side, *3 side chain or, on linkers, in order; H or OH if unused. Where a SMILES comes first, the peptide text is derived from it. Bridges are numbered along the chain shown (N, C = ends). Roman numbers before positions name the chains, in order. [ ]: non-standard residue; d: D form. ξ: configuration not given here. Actinocin(9to1) = Cc1c2oc3c(C)ccc(C(=O)[*:1])c3nc-2c(C(=O)[*:2])c(N)c1=O; ξNMeV = CNC(C(=O)O)C(C)C; ξV = CC(C)C(N)C(=O)O; Sar = CNCC(=O)O
Potency is the fitted concentration of half-maximal effect.

The nature of this assay: Identifying Small Molecule Inhibitors of Pancreatic Cancer Stem Cells (SN12C, Spheroid) (AID 1259360). Particulars: Potency: SN12C spheroid viability; series mostly up to 46.1 µM. An excerpt: Progenitor-like cancer cells, often referred to as cancer stem cells (CSC), are believed to be the drivers of therapeutic resistance and rapid recurrence. CSCs are postulated to reside in specific niches characterized by low oxygen tension, limited nutrient supply, and high redox load. Selectively targeting CSC, alone or in combination with cytotoxic agents, as a means to produce durable remissions is an appealing concept. Modeling these cells in in vitro setting is an important step in finding new therapies and/or targets. Multiple reports highlight that forcing cells in culture into 3-dimensionaly architectures (spheroids) re-establishes key progenitor-like transcriptional signatures. Pancreatic cancer is among the diseases with the most dismal outlook which is driven, largely, by recurance following front-line therapies. […] In hopes of deriving new insight into the targeting of these pancreatic CSCs we examined three established pancreatic cancer cell lines in cytotoxicity assays versus a collection of approved and investigational drugs. Importantly, we screened these lines as traditional monolayer (2D) and spheroid (3D) formats to gain an appreciation of agents with differential activity.
Multicellular tumor spheroids from Panc1, MiaPaCa-2, and the primary low-passage tissue culture line SB.06 were seeded in stem cell media (SCM) in nonadherent 6-well plates coated with hydrogel (Corning Life Sciences, Chelmsford, Mass) and pancreatic spheres generated for 14 days before screening. Cells were seeded into 1536-well solid-bottom white tissue culture treated Greiner Bio One Plates (789173-F) using a MultiDrop Combi (Thermofisher Scientific) dispenser and a small sterile cassette. One column was media alone to be used as a :"no cells" control. The plates were then covered with sterilized stainless steel gasketed lids from Kalypsys. After allowing cells to attach for 4 hours, 23 nL of test compound or control (negative control DMSO and positive control 9.2 uM Bortezomib-final) were added from a 1536-well polypropylene compound source plate to each well using a 1536 head pin tool from Kalypsys. Cells were then incubated for 48 hours at 37C, 95% relative humidity and 5% CO2. After 48 hours, plates were removed from the incubator and 3 uL of CellTiter-Glo (Promega) was added using an Aurora Flying Reagent Dispenser Bioraptor. Plates were incubated at room temperature for 10 minutes prior to reading the luminescence on the Viewlux (PerkinElmer). The relative luciferase units are used to calculate the percent activity using the activity of DMSO in the cells and no cells columns for normalization of no inhibition and full inhibition respectively.
Take `CCC1(O)CC2CN(CCc3c([nH]c4ccccc34)[C@@](C(=O)OC)(c3cc4c(cc3OC)N(C=O)[C@H]3[C@](O)(C(=O)OC)[C@H](OC(C)=O)[C@]5(CC)C=CCN6CC[C@]43[C@@H]65)C2)C1` (some centres not stated): the Potency was 3320 nM (active).
In the case of `Cc1nnc(C(C)C)n1C1CC2CCC(C1)N2CC[C@H](NC(=O)C1CCC(F)(F)CC1)c1ccccc1` (some centres not stated), the Potency entry is “inactive”.
Under `CCCCCCCCCCCCCCCCCCOP(=O)([O-])OC1CC[N+](C)(C)CC1` stands “inactive”.
On to `CCOc1cc2ncc(C#N)c(Nc3ccc(OCc4ccccn4)c(Cl)c3)c2cc1NC(=O)/C=C/CN(C)C`, for which the Potency is 4690 nM (active).
Under `O=C(O)CC/C=C\CC[C@H]1[C@@H](N2CCCCC2)[C@@H](O)C[C@@H]1OCc1ccc(-c2ccccc2)cc1` stands “inactive”; under `CCC1(Cc2ccc(N)cc2)CCC(=O)NC1=O` (configuration not stated), “inactive”; under `O=c1cc(C2=CC=CC3Sc4ccccc4SC23)oc(N2CCOCC2)c1` (configuration not stated), “inactive”.
Turning to `C[C@@H]1CCN(C(=O)CC#N)C[C@@H]1N(C)c1ncnc2[nH]ccc12`, the Potency entry was “inactive”.
In the case of `Cc1c2oc3c(C)ccc(C(=O)N[C@@H]4C(=O)NC(C(C)C)C(=O)N5CCC[C@H]5C(=O)N(C)CC(=O)N(C)C(C(C)C)C(=O)O[C@@H]4C)c3nc-2c(C(=O)N[C@@H]2C(=O)NC(C(C)C)C(=O)N3CCC[C@H]3C(=O)N(C)CC(=O)N(C)C(C(C)C)C(=O)O[C@@H]2C)c(N)c1=O` (some centres not stated) (I: T[ξV]P[Sar][ξNMeV] / II: T[ξV]P[Sar][ξNMeV]; ester I:1-I:C, II:1-II:C; linker I:N-II:N via Actinocin(9to1)), the Potency was 4.7 nM (active).
With `CN(NC(=O)CC(=O)NN(C)C(=S)c1ccccc1)C(=S)c1ccccc1`, the Potency is 743 nM (active).
Take `CC[C@@H](C(=O)O)C1CC[C@H](C)C([C@@H](C)[C@H](O)[C@H](C)C(=O)[C@H](CC)C2O[C@]3(C=C[C@@H](O)[C@]4(CC[C@@](C)(C5CC[C@](O)(CC)[C@H](C)O5)O4)O3)[C@H](C)C[C@@H]2C)O1` (some centres not stated): the Potency was 1870 nM (active).
The figure for `NC(=O)Nc1cc(-c2ccc(CN3CCOCC3)c(F)c2)sc1C(=O)N[C@H]1CCCNC1` is 16600 nM (active).
